Holding throughout (experiment): PBM binding z-score (relative to random genomic background probes); higher = stronger binding; sequences stand for … in GC…GCGATTGACAGCGTAGAATGAAGG
The subject of assay [1] is PPARg:RXRa DBDmut IVT, anti-RXR (DBD mutation: RXRa K156A/R161A, NR concentration 270 nM, RXRa partner concentration 90 nM). A digest of the protocol:
(§1)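 Random background probes are the reference for binding z-scores. These scores derive from regression-normalized fluorescence on custom Agilent 4×180K protein-binding microarrays incubated 1 h with ligand-free nuclear receptor dimers. Binding was detected with antibodies against each partner (one per run).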

Assay [2] has as its system PPARg:RXRa IVT, anti-PPARg (NR concentration 270 nM, RXRa partner concentration 90 nM). A digest of the protocol: as §1
For assay [3], the system named is PPARg DBDmut:RXRa IVT, anti-PPARg (DBD mutation: PPARg1 K132A/R137A, NR concentration 270 nM, RXRa partner concentration 90 nM). A digest of the protocol:
as §1

Assay [4] deals with PPARg DBDmut IVT, anti-PPARg (DBD mutation: PPARg1 K132A/R137A, NR concentration 270 nM). An outline of the steps: as §1
In assay [5] the test system is PPARg homodimer (NR concentration 180 nM). A digest of the protocol: as §1
Assay [6] concerns PXR:RXRa (NR concentration 270 nM, RXRa partner concentration 90 nM). An outline of the steps:
as §1

Assay [7] concerns PXR homodimer (NR concentration 270 nM). An outline of the steps: as §1
Assay [8] has as its system RARa:RXR (NR concentration 270 nM, RXRa partner concentration 90 nM). An outline of the steps: as §1
Assay [9] concerns RARa homodimer (NR concentration 270 nM). A digest of the protocol: as §1
The test system of assay [10] is RARb:RXRa (NR concentration 270 nM, RXRa partner concentration 90 nM). An outline of the steps: as §1

TTTCGGAGGACACGAAAGGTCAGAGCTCGACATC: the PBM binding z-score in assay [1] was 0.372; in [2], 2.08; in assay [3] it was -0.0451; in assay [4], 0.278; in [5], 4.65; in [6], 4.29. Moreover, the PBM binding z-score worked out at 0.968 in assay [7], 4.44 in assay [8], 1.88 in assay [9] and 4.32 in assay [10].
On to CGTCAAAGTTGAAGGTAACGTAACAGAAAGCAGC, for which the PBM binding z-score in [1] was 0.274; in [2] it was 0.441; in [3], 0.243; in [4] it was 0.266; in [5], 0.228; in assay [6] it was 0.242. The PBM binding z-score is -0.121 in [7], 0.656 in assay [8], 0.1 in assay [9] and 1.64 in [10].
As for TTACCAAGGTGAAAGGTCGTCGATGCACGCCTTG, the PBM binding z-score in assay [1] turned out to be 2.84; in assay [2], 5.42; in assay [3], 0.568; in assay [4], 0.68; in [5] it was 1.99; in assay [6], 4.17. Also, the PBM binding z-score in assay [7] was -0.076; in [8], 6.52; in [9], -0.215; in [10], 3.27.
For the sequence AATACAGGGTCATCGTAGGGCAGAGTACGCACAG, the PBM binding z-score is 3.16 in [1]; 4.29 in [2]; 1.4 in assay [3]; 0.756 in assay [4]; 3.57 in [5]; 5.4 in assay [6]. Moreover, the PBM binding z-score amounted to 0.861 in [7], 5.26 in assay [8], 0.97 in assay [9] and 4.7 in [10].
As to CCTACTGGGCCACGAAAGCTCATTGATTCAGTGA, the PBM binding z-score in assay [1] is 5.87; in assay [2], 5.08; in assay [3], 0.172; in [4], 0.266; in [5], -0.477; in [6] it was -0.923. Moreover, the PBM binding z-score is -0.798 in assay [7], -0.778 in assay [8], -0.375 in [9] and -0.0436 in assay [10].
With TAGCCTAGGTCAGGTCGGGCCAGTATACGCTATA, the PBM binding z-score in [1] is 0.315; in [2], 1.69; in assay [3] it was -0.681; in assay [4], -1.44; in assay [5] it was 0.477; in assay [6], 1.51. Besides, the PBM binding z-score in [7] was -0.668; in assay [8], 1.25; in assay [9] it was -1.19; in [10] it was 3.24.
With AATACATGGTCACTAGGCCAGAGTAGGTACGAAT, the PBM binding z-score is 1.04 in assay [1]; 2.74 in assay [2]; 0.798 in [3]; 1.09 in assay [4]; 0.338 in assay [5]; -0.198 in [6]. Moreover, the PBM binding z-score was -0.158 in assay [7], -0.153 in [8], -0.0326 in assay [9] and 1.14 in assay [10].
In the case of CCTCGGAGGACAGAAGGGCAGAGCTGTCCGCTTT, the PBM binding z-score in [1] is -0.39; in [2] it was -0.863; in assay [3], -1.35; in [4] it was -1.74; in assay [5], -0.82; in assay [6] it was -0.857. Further, the PBM binding z-score in assay [7] is -0.749; in assay [8] it was -0.782; in assay [9] it was -0.361; in [10] it was 1.2.
On to CCTACCAGGCCAGGGTCACTCAAGCATTTCGCTT, for which the PBM binding z-score in assay [1] is -0.315; in assay [2], 1.13; in assay [3], -1.07; in [4], -1.26; in assay [5], 1.75; in [6] it was 2.39. For the same sequence, the PBM binding z-score in assay [7] came to 0.0777; in assay [8] it was 2.79; in assay [9], 0.657; in assay [10], 2.65.
AGAATGAGGTTATTAAGATCAGGGGATTGCGGTC: the PBM binding z-score in assay [1] came out at 2.94; in assay [2], 2.52; in assay [3], 0.849; in assay [4], 0.535; in assay [5] it was 0.326; in assay [6], 1.14. In addition, the PBM binding z-score in [7] was 0.713; in assay [8], 1.15; in assay [9], 0.826; in assay [10] it was 1.34.
On to CCTATTAGATGACCATAAGGGCAACCGAAGCTCG, for which the PBM binding z-score in [1] is -0.108; in assay [2], 0.24; in assay [3], 0.781; in [4] it was -0.21; in assay [5], 1.46; in [6], 0.624. The PBM binding z-score in [7] was 0.912; in assay [8], 0.938; in [9], 2.1; in [10] it was 1.4.
As for TTATATAGGTAAACAGGTGAAAGTCCGTAAGTTA, the PBM binding z-score in assay [1] is 6.54; in [2], 6.8; in assay [3], 2.26; in assay [4], 1.83; in [5], 1.4; in [6], 0.532. The PBM binding z-score in assay [7] is 0.398; in [8], 0.957; in [9], 1.15; in [10], 0.687.

(Values after the supplement of paper PMC6555819.)
